Laboratory results from article PMC5540273 (PLoS ONE, 2017).
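Further: KINOMEscan kinase panel screen.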

What follows are compounds tested on T1, p38-gamma. Conditions: concentration: 1 μM, replicates: in singlicate; n = 1.
T1 construct: gene MAPK12
In the case of `O=c1cc(N2CCOCC2)nc2n(Cc3cccc(Cl)c3Cl)c3ccccc3n12` [GSK2299009], the “%Inh” value was 30%.
With `CS(=O)(=O)Cc1ccc(Nc2nccc(-c3c(-c4cccc(NC(=O)C5CCCCC5)c4)nn4ncccc34)n2)cc1` [GSK350559] the “%Inh” value was 43%.
With `Cc1ccccc1Cn1ccn2c(=O)cc(N3CCOCC3)nc12` [GSK2269905] the “%Inh” value was 0%.
In the case of `O=C1NC(=O)C(c2ccc(Cl)cc2)=C1Nc1cccc(Cl)c1` [SB-317651], the “%Inh” value was 11%.
With `Cn1cnc2c(N)ncnc21` [SKF-97623] the “%Inh” value was 0%.
With `Cc1nccc(-c2c(-c3ccc(F)cc3)ncn2CCCN2CCOCC2)n1.Cl` [SB-282975] the “%Inh” value was 26%.
`CNCc1ccc2nc(NC(=O)c3ccc(C(C)(C)C)cc3)cn2c1` was tested, and the “%Inh” value was 26%.
With `Cc1cnc(N)c(/C=C/c2cncc(C(=O)NCCc3ccc(Cl)cc3Cl)c2)c1.Cl` [GSK190937] the “%Inh” value was 52%.
In the case of `CC[C@@H]1CO[C@H](C(=O)Nc2ccccc2)CN1c1cc(-c2ccc3c(N)n[nH]c3c2)nc(NC)n1` [GSK2376236], the “%Inh” value was 0%.
`Cc1cccc2c(-c3ccncn3)c(-c3ccc(F)cc3)nn12` [GW515532] was tested, and the “%Inh” value was 20%.
For `Cc1ccc(NC(=O)Nc2ccccc2F)cc1-c1ccc(C(=O)Nc2ccncc2)cc1` [GSK1398477], the “%Inh” value was 0%.
For `c1ccc(-c2ccnc3[nH]ccc23)cc1` [SB-693578], the “%Inh” value was 0%.
`CCc1ccc(-c2ccc3c(c2)-c2n[nH]cc2S(=O)(=O)N3C)cc1` was tested, and the “%Inh” value was 0%.
With `Cc1c(Cn2c(C)c(C)n3c(=O)cc(N4CCOCC4)nc23)cccc1C(F)(F)F` [GSK2328680] the “%Inh” value was 0%.
